Experimental findings from PubChem BioAssay (NCI) are described below.

The panel holds about 83,000 compounds, 20% with a hit somewhere; the sample as a whole holds those more often.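 Assay: single dose, 48 h. Readout: percent growth (0 = no net growth; negative = cell death). Active: <10.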 Values without a mark were called inactive. Active and inactive are the calls of the source.

The test deals with HL-60(TB) leukemia. The test can be described thus: NCI-60 one-dose screen, 48 h (100 = growth as untreated, 0 = no growth, -100 = all killed). The conditions noted are these: 10 µM unless noted.
Take `Cn1cc(-c2cc(N)n3nc(-c4cn(C)c5ccccc45)cc3n2)c2cc(Br)ccc21`: the growth was -32.3% (active).

With `COc1ccc2nc(Nc3cccc(NC(=O)c4ccc(CN5CCN(C)CC5)c(C(F)(F)F)c4)c3)ccc2c1`, the growth is -47.8% (active).

Consider `COc1ccc(NC(=O)CSc2nnc(-c3ccc4nc(-c5ccc(Cl)cc5)[nH]c4c3)o2)cc1`, for which the growth was 63%.

Regarding `Cn1cc(-c2cc3nc(-c4cn(C)c5ncc(Br)cc45)cc(N)n3n2)c2cc(F)ccc21`, the growth was 1.38% (active).

Take `O=c1[nH]n(C(=S)N/N=C/c2ccc(F)cc2)c(=O)c2ccccc12`: the growth is 44.7%.

Regarding `O=C1CCCc2cc(OCC(=O)N3CCCCC3)ccc2N1`, the growth was 91.9%.

With `COc1ccc2oc(=O)c(C3(C)NC(=O)c4c(/C=C/C(=O)OC(C)(C)C)cccc4N3)cc2c1` (stereo not given), the growth is -5.42% (active).

Regarding `CC(C)C[C@H](NC(=O)CNC(=O)C[C@H]1O[C@@H]2OC3(C)CC[C@H]4[C@H](C)CC[C@@H]([C@H]1C)[C@@]24O3)B(O)O`, the growth is 3.8% (active).

For the compound `Clc1ccc2c(NCCNC34CC5CC(CC(C5)C3)C4)ccnc2c1`, the growth was -53.1% (active).

As for `COc1cc(CNC(=O)C[C@H](C)CCC=C(C)C)ccc1OCc1cn(-c2ccc(Cl)c(Cl)c2)nn1`, the growth is 84%.

In the case of `C=C1CCC2C3(C)COC(c4ccccc4)OC3CCC2(C)C1CC(Sc1ccccc1)C1=CCOC1=O` (stereo not given), the growth was -33% (active).

For the compound `COc1cc(C2CC(c3ccc(F)cc3)=Nc3c(N)nc(N)nc3N2)ccc1Oc1nc(Nc2ccc(F)cc2)nc(N(C)C)n1` (stereo not given), the growth is 14.4%.

Turning to `O=C(CSc1nnc(-c2ccc3nc(-c4ccccc4)[nH]c3c2)o1)Nc1ccc(Br)cc1`, the growth was 51.3%.

Consider `COc1cc(-c2nc3cc(Cl)c(Cl)cc3[nH]2)ccc1OCc1nnc(-c2cccs2)o1`, for which the growth is 72%.

Turning to `O=C(Nc1ccccc1)N1CCN(c2cc(-c3cn(-c4ccccc4)nc3-c3cccc(O)c3)ccn2)CC1`, the growth was 23.3%.

On to `COc1ccc2nc(Nc3cccc(NC(=O)c4ccc(CN5CCCN(C)CC5)c(C(F)(F)F)c4)c3)ccc2c1`, for which the growth was -28% (active).

Consider `Cn1cc(-c2nnc(N)nc2-c2c[nH]c3ccc(F)cc23)c2cc(Br)cnc21`, for which the growth is 47.1%.

Turning to `CCOC(=O)C1=C(N)N(c2ccccc2)C2=C(C(=O)CC(C)(C)C2)C1c1ccc(Cl)cc1` (stereo not given), the growth is 6.03% (active).

For the compound `COc1cccc(COc2ccc(NC(=O)Nc3ccc(Cl)c(C(F)(F)F)c3)cc2)c1`, the growth is 17.8%.

For `O=C(c1ccc(Cl)cc1)C1[C@H](c2ccccc2Br)[C@@H](c2ccccc2)NC12C(=O)Nc1ccccc12` (stereo not given in full), the growth is -2.22% (active).

With `N#Cc1c(NC(=O)N2CCOCC2)n(-c2ccc(OC(F)(F)F)cc2)c2cc(F)ccc12`, the growth was 91.2%.

With `O=C(c1ccccc1)C(c1c[nH]c2ccccc12)c1c[nH]c2ccccc12`, the growth was 53.8%.

Turning to `CC(C)c1ccc2c(N)c(C(=O)Nc3cccc(C(F)(F)F)c3)sc2n1`, the growth is 66.2%.

On to `c1ccc(CSc2nnc(-c3ccc4nc(-c5ccccc5)[nH]c4c3)o2)cc1`, for which the growth is 83.5%.

As to `Nc1nnc(-c2c[nH]c3ncc(Br)cc23)c(-c2c[nH]c3ccc(F)cc23)n1`, the growth is -0.929% (active).

In the case of `CCN(CC)C(=O)N/C(N)=N/c1nc2ccccc2s1`, the growth was 52.1%.

For `O=C(CNc1nc(-c2ccccc2)cs1)Nc1cccc(Cl)c1`, the growth was -2.63% (active).

Turning to `Cc1ccc(C(=O)N/C(=C2/OCCN2C)[P+](c2ccccc2)(c2ccccc2)c2ccccc2)cc1`, the growth is 38.8%.

As to `O=C(COc1ccc(NC(=O)Nc2ccc(Cl)c(Cl)c2)cc1)N=Nc1c(O)[nH]c2ccc(Br)cc12`, the growth was -27.2% (active).

In the case of `N#Cc1c(NC(=O)c2ccc(C(F)(F)F)cc2C(F)(F)F)sc2c1CCC(=O)C2`, the growth was -24% (active).

Consider `O=C(c1ccccc1)c1ccc2nc(-c3ccccc3Br)[nH]c2c1`, for which the growth is -52.4% (active).

For the compound `NS(=O)(=O)c1ccc(NNC(=O)CCC(=O)c2ccccc2)cc1`, the growth is 75.3%.

With `Nc1cc2ccccc2c(=O)n1NC(=O)c1ccc(I)cc1`, the growth was 77%.

As for `CCOC(=O)COc1c(OC)c(OC)cc2oc(-c3cccc(C(=O)Nc4ccc(Cl)cc4)c3)cc(=O)c12`, the growth was 97.6%.

As to `Cc1cccc(-c2nc(Nc3cccc(S(N)(=O)=O)c3)c3ccccc3n2)c1`, the growth is 44.9%.

With `COC(=O)CC1CC1C1Cc2c(nc(N(C)S(C)(=O)=O)nc2C(C)C)-c2ccc(F)cc21` (stereo not given), the growth is 58.7%.

Regarding `CC(C)CCSc1nc(NC2CC2)c(C#N)c(-c2ccc(C(C)C)cc2)n1`, the growth is 80.4%.

With `NC(=S)Nc1cccc(NC(N)=S)c1`, the growth was 99.1%.

On to `Cc1ccc(NC(=O)N/N=C/c2c[nH]c3ccccc23)c(C)c1`, for which the growth was 1.73% (active).

For the compound `N#Cc1ccc(NC(=O)CSc2ccc(-c3ccc(Br)cc3)nn2)cc1`, the growth is 82.9%.
